Measurements from PubChem BioAssay (NCI).
Values joined by “and” are separate entries in the source; they are usually repeats but may differ in a detail not shown here. Identical values can stand only once. This is part of a sample that, as a whole, favours compounds with a hit. Of some 79,000 tested, about 15% had one in any assay. Unmarked numbers belong to inactive results. Active and inactive are the calls of the source. Rule as the data show it: active = growth inhibition above about 70%; inactive = the rest.

Tests used:
[1] = NCI Yeast Anticancer Drug Screen. Data for the rad50 strain (AID 155);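 also: 0% = growth of vehicle-only cultures of the same strain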; details: S. cerevisiae rad50 strain growth inhibition, stronger effect = higher value
Summary of the method: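 Relative growth inhibition (compound vs vehicle) was measured in yeast with a defined repair-gene alteration.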

[2] = NCI Yeast Anticancer Drug Screen. Data for the mec2-1 strain (AID 157); details: S. cerevisiae mec2-1 strain, stronger effect = higher value
Summary of the method: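 mec2-1 yeast strain, carrying an alteration in DNA damage repair or cell cycle control, was exposed to compounds; growth inhibition was measured relative to vehicle-treated controls.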

[3] = NCI Yeast Anticancer Drug Screen. Data for the sgs1 mgt1 strain (AID 161);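 also: 0% = growth of cultures given vehicle only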; details: S. cerevisiae sgs1 mgt1 strain, stronger effect = higher value
Summary of the method: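 Percent growth inhibition was derived by comparing compound-exposed mutant yeast with vehicle-exposed cultures. The strain carries alterations in DNA damage repair.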

[4] = NCI Yeast Anticancer Drug Screen. Data for the cln2 rad14 strain (AID 165);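 also: 0% = growth equal to vehicle treated cultures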; details: S. cerevisiae cln2 rad14 strain, stronger effect = higher value
Summary of the method: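 Yeast carrying cln2 and rad14 alterations (cell cycle control and DNA damage repair) were exposed to compounds. Growth inhibition was measured against vehicle-treated controls.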

[5] = NCI Yeast Anticancer Drug Screen. Data for the bub3 strain (AID 167); details: S. cerevisiae bub3 mutant strain, stronger effect = higher value
Summary of the method: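 Screening used yeast with an engineered genetic alteration affecting cell cycle control. Compound-exposed cultures were compared with vehicle cultures, and reduced growth was taken as inhibition.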

[6] = NCI Yeast Anticancer Drug Screen. Data for the mlh1 rad18 strain (AID 175); details: S. cerevisiae mlh1 rad18 strain growth inhibition, stronger effect = higher value
Summary of the method: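 Growth inhibition of the yeast strain was measured after compound exposure and expressed relative to vehicle-treated controls. The strain carries defined defects in DNA damage repair.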

[7] = at 5.0 µM (retest, dose inferred, filed as 0.5)
[8] = at 50.0 µM (retest, dose inferred, filed as 5.0)

Structure (SMILES) | growth inhibition [1, 7] | growth inhibition [1, 8] | growth inhibition ([1]; at 50.0 µM) | growth inhibition [2, 7] | growth inhibition [2, 8] | growth inhibition ([2]; at 50.0 µM) | growth inhibition [3, 7] | growth inhibition [3, 8] | growth inhibition ([3]; at 50.0 µM) | growth inhibition [4, 7] | growth inhibition [4, 8] | growth inhibition ([4]; at 50.0 µM) | growth inhibition [5, 7] | growth inhibition [5, 8] | growth inhibition ([5]; at 50.0 µM) | growth inhibition [6, 7] | growth inhibition [6, 8] | growth inhibition ([6]; at 50.0 µM)
CCOP(=O)(OCC)/C(C#N)=C/c1cccc(C)c1 | 4% | 53% | 71.4% (active) | -14% | 28% | 58.3% | -18% | 42% | 65.8% | -17% | 9% | 35% | -8% | 52% | 52.1% | -37% | 56% | 66.3%
CCCCCCC1CCC2CCCC(C)N12 (centres undefined) | -5% | 67% | 85.3% (active) | -4% | 25% | 70.8% (active) | 10% | 68% | 88.2% (active) | 14% | 43% | 71.1% (active) | -19% | 74% (active) | 89% (active) | 2% | 57% | 74.9% (active)
Cc1cc(-c2ccccc2)cc(C)[n+]1[O-] | -1% | 20% | 20.7% | -6% | 13% | 28.1% | -6% | 12% | 54.6% | -8% | -13% | -31.3% | -2% | 14% | -12.7% | -4% | 30% | 5.4%
N#CC(C#N)=Cc1cc(Cl)ccc1O | 11% | 79% (active) | 56% and 4.55% | -14% | 44% | 45.5% and 17.9% | 2% | 58% | 46% and 65.7% | 4% | 30% | 40.7% and -4.9% | 31% | 64% | 20.7% and 2.2% | 8% | 71% (active) | 65.8% and 39.8%
COP(=S)(OC)N(C)C(=O)Oc1cccc2ccccc12 | 0% | 27% | 48.5% | -21% | 15% | 39.2% | -20% | 57% | 60% | 0% | 10% | 55.5% | 9% | 40% | 61.4% | -14% | 77% (active) | 80.8% (active)
CCN1CCC(O)(c2ccc(Cl)c(Cl)c2)C(C(=O)c2ccc(Cl)c(Cl)c2)C1 (centres undefined) | 75% (active) | 99% (active) | 99.7% (active) | 57% | 100% (active) | 99.6% (active) | 78% (active) | 99% (active) | 99.7% (active) | 60% | 99% (active) | 98.9% (active) | 71% (active) | 98% (active) | 98.8% (active) | 54% | 99% (active) | 99.6% (active)
C[CH2][Sn][CH2]C.c1cc[c]([Ge]([c]2ccccc2)[c]2ccccc2)cc1.c1cc[c]([Sn]([c]2ccccc2)[c]2ccccc2)cc1 | 99% (active) | 96% (active) | 99.2% (active) | 99% (active) | 98% (active) | 99.5% (active) | 100% (active) | 98% (active) | 99.5% (active) | 98% (active) | 97% (active) | 98.4% (active) | 99% (active) | 95% (active) | 99.3% (active) | 99% (active) | 97% (active) | 98.8% (active)
CC1C2C=CC1C(c1c3ccc(=O)c(O)c-3oc3c(O)c(O)ccc13)C2C(=O)O (centres undefined) | 11% | 33% | 17% | -1% | 10% | 47.8% | 2% | 33% | 53% | -23% | 0% | -35.2% | 9% | 37% | -8.35% | 7% | 35% | 8.3%
